BAZ2B block = BAZ2B (human) inhibition; Q9UIF8; AlphaScreen BAZ2B-H3K14Ac peptide displacement; Potency, µM (doses to about 114 µM), usual class: inhibitors; 360,000 compounds, 4.4% hits; AID 504333; note: nearly all actives have a fitted effect of over 60% in size
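BAZ2B (50 nM) with biotin-H3(5-23)K14Ac peptide (50 nM) in PBS pH 7.4, 0.01% Tween-20, preformed 30 min, then compound 30 min at room temperature; top concentration 110uM. AlphaScreen streptavidin donor/nickel chelate acceptor beads (10 ug/mL final), 20 min dark, signal read.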
Sfp PPTase inh = blocks B. subtilis Sfp PPTase activity. Potency, µM, actives largely listed as inhibitors. AID 1490. 310,000 compounds, 3.5% hits. Biochemical Sfp PPTase activity, qHTS. Q9F4F7;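 note: the enzyme is Sfp with the accession as filed and its product quenches rhodamine fluorescence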
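After 15 min at room temperature with compound, 15 nM Sfp received 5 uM rhodamine-CoA plus 12.5 uM BHQ-2-ybbR (50 mM Hepes pH 7.6, 10 mM MgCl2). Rate came from the fluorescence difference over 30 min, ex 525/em 598 nm.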
PLK1 PBD inh = PLK1 (human) polo-box domain binding inhibition. Potency, µM, actives largely listed as inhibitors. AID 720504. Plk1 PBD binding of FITC phosphopeptide, fluorescence polarization. 360,000 compounds, 2.8% hits; note: series mostly up to about 57 µM; nearly all actives have a fitted effect of over 65% in size
JMJD2A Tudor = blocks the human JMJD2A Tudor domain; AlphaScreen JMJD2A-Tudor / H3K4me3 peptide binding; 390,000 compounds, 4.4% hits; Potency, µM (doses to about 114 µM), hits mostly inhibitors; AID 504339; note: nearly all actives have a fitted effect of over 50% in size
HP1b binding inh = blocks HP1-beta chromodomain binding to methylated histone tails; P83916; AlphaScreen HP1-beta / biotin-H3K9me3 peptide binding; Potency, µM (titrated, usually from 114 µM), usual class: inhibitors; 390,000 compounds, 0.56% hits; AID 540317; note: nearly all actives have a fitted effect of over 70% in size
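Compound inhibition of the preformed complex between 50 nM HP1-beta and 50 nM biotinylated H3K9me3 peptide was read by AlphaScreen. Buffer was PBS pH 7.4 with 0.01% Tween-20. Incubations ran 30 min at room temperature, with 10 ug/mL donor/acceptor beads.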
G9a block = G9a (human) methyltransferase inhibition; Q96KQ7; G9a H3K9 monomethylation, AlphaScreen, 2 h; Potency, µM (highest dose often 102 µM), most hits filed as inhibitors; 350,000 compounds, 8.8% hits; note: nearly all actives have a fitted effect of over 75% in size
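Using a bead-based AlphaScreen, monomethylated H3K9 product from 2 h room-temperature reactions (G9a 20 nM, peptide 500 nM, SAM 20 uM) was detected with 0.5 ug/mL rabbit anti-H3K9me1 antibody.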
Each line names hits and unclear results; the compound was inactive in the other large screens. A selection: hits, their analogues and other compounds. The true share with any hit is near 12%. Calls come from the whole dose curve; as a rule, active = well fitted curve in the direction sought with a large enough effect; inconclusive = small, poorly fitted or top-dose-only effect, or another doubt; inactive = no such curve, though single readings can be large; an effect the other way counts as inactive or inconclusive.

Cc1nn(C)c(C)c1N1C(=O)c2cccc3c(N)ccc(c23)C1=O	PLK1 PBD inh 2.67µM
COc1ccc(-c2cc(C(=O)Nc3cc(C)n(Cc4ccc(Cl)cc4)n3)no2)cc1OC	Sfp PPTase inh 71µM
COc1ccc(C(C)C)cc1S(=O)(=O)NCc1ccccn1	JMJD2A Tudor 2.2µM
N#CC1C(=O)NC(=O)C(C#N)C12CCCC2 (configuration not stated)	none (no result: BAZ2B block, Sfp PPTase inh, JMJD2A Tudor, HP1b binding inh, G9a block)
O=C(O)c1cc(S(=O)(=O)NCCOc2ccccc2)ccc1Cl	none (no result: BAZ2B block, Sfp PPTase inh, G9a block)
COc1ccc(/C=C/C(=O)c2cc(F)ccc2OC(=O)c2ccc(OC)c(OC)c2)cc1OC	BAZ2B block inconclusive, G9a block 56µM
Oc1ccc(/C=N/Nc2ccccc2)cc1	JMJD2A Tudor 22µM, HP1b binding inh inconclusive, G9a block 25µM
CC(C)(C)c1ccccc1OCCCCN1CCCC1	none
O=C(CNS(=O)(=O)c1ccc(C(=O)N2CCCCC2)cc1)N1CCCCC1	PLK1 PBD inh 30µM, JMJD2A Tudor 56µM
O=C1CC(/C=C/c2ccco2)=Nc2ccccc2N1	G9a block 45µM
CCCN(CCO)Cc1cccc(Br)c1	BAZ2B block 50µM, JMJD2A Tudor 4.5µM, HP1b binding inh inconclusive, G9a block inconclusive
Cc1cccc(C)c1NC(=O)CCn1cnc2ccccc2c1=O	PLK1 PBD inh 27µM
COc1ccc(C2C=C(c3ccc(C)c(C)c3)Nc3ncnn32)c(OC)c1OC (configuration not stated)	G9a block 50.1µM
O=C(NNc1ccccc1[N+](=O)[O-])Nc1ccc(Cl)c(Cl)c1	BAZ2B block inconclusive, G9a block 7.08µM
N#C/C(C(=O)Nc1ccc(Cl)cc1)=C(/S)Nc1ccccc1	BAZ2B block 20µM, Sfp PPTase inh 0.79µM, PLK1 PBD inh 3.4µM, JMJD2A Tudor 20µM, HP1b binding inh inconclusive, G9a block 1.6µM
COc1ccc(C)cc1NS(=O)(=O)c1ccc2oc(=O)c3ncn(C)c3c2c1	G9a block inconclusive (no result: Sfp PPTase inh, PLK1 PBD inh)
Cc1cc(C)cc(N2C(=O)CS(=O)(=O)C23C(=O)N(C)c2ccccc23)c1 (configuration not stated)	G9a block inconclusive (no result: Sfp PPTase inh, PLK1 PBD inh)
O=C1NC(=NCc2ccccc2)S/C1=C/c1ccc(O)cc1	BAZ2B block inconclusive, Sfp PPTase inh 25µM
COC(=O)C1=C[C@@H](C(=O)OC)C2C3=C(C(=O)[C@@]2(CC(C)C)NC(=O)c2ccccc2)[C@H](C)n2c(=O)n(C)c(=O)n2[C@@H]3C1 (some centres not stated)	none (no result: BAZ2B block, PLK1 PBD inh, G9a block)
Cn1c(=O)n(C)c2cc([N+](=O)[O-])c(N3CCN(C(=O)c4cccc(F)c4)CC3)cc21	BAZ2B block 50.1µM, G9a block inconclusive
Clc1ccc(C(Cn2ccnc2)OCc2c(Cl)cccc2Cl)c(Cl)c1 (configuration not stated)	BAZ2B block 32µM, JMJD2A Tudor inconclusive, G9a block 7.9µM (no result: Sfp PPTase inh)
Cc1ccc(CN(C(=O)COc2ccc(F)cc2)C2CCS(=O)(=O)C2)o1 (configuration not stated)	none (no result: Sfp PPTase inh, PLK1 PBD inh)
c1ccc2c(c1)OCC(c1nnc3n1-c1ccccc1SC3)O2 (configuration not stated)	none
O=C(NNc1ccc([N+](=O)[O-])cc1)c1ccccc1Cl	G9a block inconclusive
COc1ccc(C(=O)NCc2ccc3[nH]c(C)cc3c2)cc1OC	BAZ2B block inconclusive, G9a block 35µM
CCOc1ccc(N2C(=O)CC(NC3CCN(C(=O)c4ccc(F)cc4)CC3)C2=O)cc1 (configuration not stated)	G9a block 13µM
O=C1CN(C(=O)c2ccccc2)c2ccccc2N1	none
COc1ccc(N2CCN(c3cc(C)nc4ccc(OC)cc34)CC2)cc1	BAZ2B block 32µM, JMJD2A Tudor 45µM, HP1b binding inh inconclusive, G9a block 50µM
COc1ccc(Cc2nnc(NS(=O)(=O)c3ccc([N+](=O)[O-])cc3)s2)cc1	BAZ2B block inconclusive, PLK1 PBD inh 30µM, G9a block 40µM
NCCNC(=O)Cn1c(=O)c2c3c(sc2n(Cc2ccccc2)c1=O)CCCC3	BAZ2B block inconclusive
O=[N+]([O-])c1ccc(SCc2c(F)cccc2Cl)nc1	BAZ2B block inconclusive, JMJD2A Tudor 56µM (no result: G9a block)
O=c1c2c3c(sc2nc2n1CCC2)CCC3	none
Cc1ccc(OCCOCCN2CCN(C)CC2)c(C(C)(C)C)c1	BAZ2B block 56µM, Sfp PPTase inh 50µM, JMJD2A Tudor 5.6µM, HP1b binding inh inconclusive, G9a block 14µM
O=C(c1ccncc1)N1CCN(CCc2ccccc2)CC1	none
COC(CNC(=O)C1CCN(C(=O)c2cc3oc(C)cc3n2Cc2c(F)cccc2Cl)CC1)OC	Sfp PPTase inh 44.7µM, G9a block 31.6µM
S=C(NCCCc1cnc[nH]1)NCCCN(Cc1ccc(Cl)cc1)c1ccc(Br)cc1	JMJD2A Tudor 4.5µM, HP1b binding inh 32µM (no result: BAZ2B block, Sfp PPTase inh, PLK1 PBD inh, G9a block)
O=C(CN1C(=O)c2ccccc2C1=O)NC1CCC(O)CC1 (configuration not stated)	none (no result: Sfp PPTase inh)
Cc1ccc(C)n1-c1ccc(-c2nnco2)cc1	G9a block 45µM (no result: PLK1 PBD inh, JMJD2A Tudor, HP1b binding inh)
CN(C)S(=O)(=O)c1ccc(C(=O)Oc2cc(=O)[nH]c3ccccc23)cc1	PLK1 PBD inh 8.4µM, G9a block 71µM
Cc1cc(-c2csc(NCc3ccccc3)n2)c(C)n1C	BAZ2B block 40µM, Sfp PPTase inh inconclusive, JMJD2A Tudor 45µM, G9a block 8.9µM
COc1ccccc1N1CCN(C(=O)Cc2c(C(=O)O)[nH]c3ccc(Cl)cc23)CC1	none
Cc1cc(=O)oc2c(CN3CCCC3)c(O)ccc12	none
COc1ccc(Nc2cc(=O)n(C3CCCCC3)c(=O)[nH]2)c(OC)c1	none (no result: G9a block)
COc1cc(/C=N/NC2=NCCCCC2)ccc1O	G9a block 56µM
COc1ccc(NC2CCCCC2NS(=O)(=O)c2ccc(C)cc2)cc1 (configuration not stated)	BAZ2B block 50µM, JMJD2A Tudor inconclusive, HP1b binding inh inconclusive, G9a block 14µM
COc1cnn(-c2ccccc2)c(=O)c1SCc1ccc(Cl)cc1Cl	Sfp PPTase inh inconclusive, PLK1 PBD inh inconclusive
CO/N=C/NC(=O)c1ccc([N+](=O)[O-])c(CS(=O)(=O)c2ccc(Cl)cc2)c1	PLK1 PBD inh 3µM, JMJD2A Tudor inconclusive

Compound activity deposited in PubChem BioAssay by National Center for Advancing Translational Sciences (NCATS).
